In PubChem BioAssay AID1159569 (Broad Institute, 2015):
Entries with a potency or affinity are not part of this list. Inconclusive results are not listed. Unmarked numbers belong to inactive results. No rule for the calls is given here.

Assay: HepG2 cell cytotoxicity, dose response, cytotoxicity control, plate reader, dry powder samples (AID 1159569)
Conditions: HepG2 cytotoxicity counterscreen; series mostly up to 50 µM; activity change, negative = cytotoxicity: at the top concentration

| Structure (SMILES) | activity change, negative = cytotoxicity [%] |
| --- | --- |
| COc1ccc2c3c(n(C)c2c1)[C@@H](CO)N(C(=O)C1CC1)CC31CN(C(=O)Nc2cccc(F)c2)C1 | 4.26 |
| COc1cccc(C#Cc2cnc3c(c2)C(=O)N([C@@H](C)CO)C[C@H](C)[C@@H](CN(C)C(=O)C2CCCCC2)O3)c1 | -33.1 |
| O=C(NC[C@@H]1CC[C@H]2[C@H](CN2Cc2cc(-c3ccccc3)on2)O1)c1ccc2c(c1)OCO2 | 8.46 |
| COc1ccc(NC(=O)N(C)C[C@@H]2Oc3cc(-c4ccc(C)cc4)ccc3S(=O)(=O)N([C@H](C)CO)C[C@@H]2C)cc1 | -15.6 |
| OC[C@H]1[C@@H](c2ccc(-c3cccnc3)cc2)[C@@H]2CN(CC3CC3)CCCCN12 | -6.11 |
| COCC#Cc1ccc(CC[C@H]2O[C@H]3CC[C@H](CO)O[C@H]3C[C@@H]2n2cc(C3CC3)nn2)cc1 | -15.9 |
| Cc1ccc(S(=O)(=O)N(C)C[C@H]2OCc3ccccc3-c3c(n(C)c4ccccc34)C(=O)N([C@H](C)CO)C[C@@H]2C)cc1 | -40.5 |
| COc1ccc(NC(=O)N2CC3(C2)CN(C(=O)C2CCC2)[C@H](CO)c2c3c3ccc(OC)cc3n2C)cc1 | -15.6 |
| C[C@@H]1CN([C@@H](C)CO)C(=O)c2cccc(NC(=O)C3CC3)c2O[C@@H]1CN(C)C(=O)Nc1ccc(C(F)(F)F)cc1 | -8.27 |
| C[C@@H]1CN([C@H](C)CO)C(=O)c2cccc(NC(=O)Nc3cccc4ccccc34)c2O[C@@H]1CN(C)C(=O)Nc1ccc(C(F)(F)F)cc1 | -47 |
| COc1ccc2c3c(n(C)c2c1)[C@@H](CO)N(C(=O)C1CCCC1)CC31CN(C(=O)Nc2cccc(F)c2)C1 | -13.8 |
| COc1ccc2c3c(n(C)c2c1)[C@@H](CO)N(C(=O)C1CC1)CC31CCN(C(=O)Nc2cccc(F)c2)CC1 | -11.9 |
| CCCNC(=O)N1[C@H](C#N)[C@H](c2ccc(C#Cc3cccc(F)c3)cc2)[C@H]1CO | -49.6 |
| COc1ccc(NC(=O)N(C)C[C@H]2Oc3c(NC(=O)Nc4ccccc4)cccc3C(=O)N([C@@H](C)CO)C[C@H]2C)cc1 | -9.45 |
| C[C@@H]1CN([C@@H](C)CO)C(=O)c2cccc(NC(=O)c3nc4ccccc4s3)c2O[C@H]1CN(C)C(=O)NC1CCCCC1 | -13.8 |
| C[C@H]1CN([C@@H](C)CO)C(=O)c2cc(NC(=O)Nc3ccc(C(F)(F)F)cc3)ccc2O[C@@H]1CN(C)C(=O)Nc1cccc2ccccc12 | 2.11 |
| C[C@H]1CN([C@@H](C)CO)C(=O)c2c(c3ccccc3n2C)-c2ccccc2CO[C@@H]1CN(C)C(=O)Nc1ccc(-c2ccccc2)cc1 | -18.3 |
| COc1ccc(C#Cc2ccc3c(c2)O[C@@H](CN(C)C(=O)Nc2cccc(OC)c2)[C@H](C)CN([C@H](C)CO)S3(=O)=O)cc1 | -30.5 |
| COc1ccc(C#Cc2ccc3c(c2)[C@H]2[C@H](CCN2C(=O)C2CCCC2)[C@@H](CO)N3)cc1 | -20.4 |
| COc1ccc(-c2ccccc2[C@H]2[C@@H](C#N)N(C(=O)C3CCCC3)[C@@H]2CO)cc1 | -33.4 |
| C[C@@H]1CN([C@H](C)CO)C(=O)c2cc(NC(=O)Nc3ccc(C(F)(F)F)cc3)ccc2O[C@H]1CN(C)C(=O)Nc1cccc2ccccc12 | -5.2 |
| COc1ccc(NC(=O)N2CCCCN3[C@H](CO)[C@H](c4ccc(C#Cc5ccccn5)cc4)[C@@H]3C2)cc1 | -9.61 |
| COc1ccc(NC(=O)N2CCC3(CC2)CN(C(=O)C2CCC2)[C@H](CO)c2c3c3ccc(OC)cc3n2C)cc1 | -24.5 |
| CC(C)NC(=O)N1[C@@H](CO)[C@@H](c2ccccc2)C12CN(Cc1ccc(F)cc1)C2 | -23.3 |
| COc1ccc2c3c([nH]c2c1)[C@H](CO)NCC31CCN(C(=O)Nc2ccc3c(c2)OCO3)CC1 | -12.1 |
| COc1ccc2c3c([nH]c2c1)[C@H](CO)N(C(=O)C1CCCCC1)CC31CCN(Cc2nccs2)CC1 | 0.429 |
| COc1ccccc1S(=O)(=O)N(C)C[C@H]1Oc2cc(/C=C/c3ccccc3)ccc2S(=O)(=O)N([C@H](C)CO)C[C@@H]1C | -6.95 |
| COc1cccc(S(=O)(=O)N(C)C[C@@H]2Oc3ncc(C#Cc4ccc(OC)c(OC)c4)cc3C(=O)N([C@H](C)CO)C[C@@H]2C)c1 | 2.24 |
| C[C@H](CO)N1C[C@H](C)[C@H](CN(C)S(=O)(=O)c2ccc(C#N)cc2)OCc2ccccc2-c2c(n(C)c3ccccc23)C1=O | -36.8 |
| O=C(c1ccncc1)N1CC(=O)N2[C@H](C1)[C@@H](c1ccc(-c3cccnc3)cc1)[C@@H]2CO | -13.9 |
